Measured values from PubChem BioAssay (NCI).
Compounds without any hit were thinned out: in the full panel of roughly 79,000, 15% have a hit. Activity calls are given as the source filed them. No stated cut-off is given here; in the data, active means growth inhibition above about 70%; inactive means the rest.

Key:
[1] = NCI Yeast Anticancer Drug Screen. Data for the wt1 strain (AID 149);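 further: 0% = growth of vehicle-treated wt1 cultures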; conditions: S. cerevisiae wt1 strain (SPY 50644) growth inhibition, active compounds read high
How it was run: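 Compounds are added to wt1 yeast cultures. Growth is then measured. Inhibition is expressed relative to vehicle-treated controls.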

[2] = NCI Yeast Anticancer Drug Screen. Data for the rad50EPP+ strain (AID 151);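 further: 0% = growth of vehicle-treated control cultures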; conditions: S. cerevisiae rad50 mutant strain, active compounds read high
How it was run: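 Exposing the rad50EPP+ strain to each compound, growth was compared with vehicle-only cultures to give inhibition.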

[3] = NCI Yeast Anticancer Drug Screen. Data for the mgt1 strain (AID 153); conditions: S. cerevisiae mgt1 mutant growth inhibition, active compounds read high
How it was run: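 Genetically defined yeast (mgt1) treated with compound; inhibition of growth expressed against vehicle-treated controls.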

[4] = NCI Yeast Anticancer Drug Screen. Data for the rad50 strain (AID 155);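 further: 0% = growth of vehicle-only cultures of the same strain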; conditions: S. cerevisiae rad50 strain growth inhibition, active compounds read high
How it was run: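 Inhibition values express reduced yeast growth in compound-treated cultures relative to vehicle-treated controls.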

[5] = NCI Yeast Anticancer Drug Screen. Data for the mec2-1 strain (AID 157); conditions: S. cerevisiae mec2-1 strain, active compounds read high
How it was run: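 Readout is yeast growth inhibition, normalised to vehicle-treated controls, in the mec2-1 strain exposed to compound.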

[6] = NCI Yeast Anticancer Drug Screen. Data for the rad14 strain (AID 159);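 further: 0% = growth of vehicle-treated control cultures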; conditions: S. cerevisiae rad14 strain growth inhibition, active compounds read high
How it was run: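 A mutant yeast strain defective in DNA damage repair is treated with compound; inhibition of its growth is scored against untreated, vehicle-exposed cultures.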

[7] = NCI Yeast Anticancer Drug Screen. Data for the sgs1 mgt1 strain (AID 161);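 further: 0% = growth of cultures given vehicle only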; conditions: S. cerevisiae sgs1 mgt1 strain, active compounds read high
How it was run: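 Compounds are added to genetically altered yeast, and growth is compared with cultures given vehicle alone to give percent inhibition.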

[8] = NCI Yeast Anticancer Drug Screen. Data for the CLN2oe strain (AID 163);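 further: 0% = growth of vehicle-only control cultures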; conditions: S. cerevisiae CLN2oe strain, active compounds read high
How it was run: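 Values reflect how much compound exposure reduced yeast growth, referenced to vehicle-exposed cells. Assay organism is a strain with a defined genetic change affecting cell-cycle control.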

[9] = NCI Yeast Anticancer Drug Screen. Data for the cln2 rad14 strain (AID 165);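 further: 0% = growth equal to vehicle treated cultures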; conditions: S. cerevisiae cln2 rad14 strain, active compounds read high
How it was run: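 Relative to vehicle controls, growth inhibition of compound-treated cln2 rad14 yeast was recorded.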

[10] = NCI Yeast Anticancer Drug Screen. Data for the bub3 strain (AID 167); conditions: S. cerevisiae bub3 mutant strain, active compounds read high
How it was run: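 Steps: expose the mutant yeast strain to compound; grow alongside vehicle-treated cultures; measure growth; express inhibition against the vehicle cultures.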

[11] = NCI Yeast Anticancer Drug Screen. Data for the wt2 strain (AID 169);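 further: 0% = growth of vehicle-treated yeast cultures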; conditions: S. cerevisiae wt2 strain growth inhibition, active compounds read high
How it was run: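 Values express reduction in yeast growth under compound treatment, referenced to vehicle-treated cells.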

[12] = NCI Yeast Anticancer Drug Screen. Data for the mlh1 strain (AID 171);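 further: 0% = growth of vehicle-treated control cultures of the same strain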; conditions: S. cerevisiae mlh1 strain growth inhibition, active compounds read high
How it was run: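 Steps: expose the defined-mutant yeast strain to compound; expose a parallel culture to vehicle; measure growth; express compound effect as inhibition relative to the vehicle culture.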

[13] = NCI Yeast Anticancer Drug Screen. Data for the sgs1 strain (AID 173);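 further: 0% = growth of vehicle-only control cultures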; conditions: S. cerevisiae sgs1 mutant, active compounds read high
How it was run: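 Treat defined-mutant yeast with compound; measure growth; calculate inhibition relative to vehicle-treated cells.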

[14] = NCI Yeast Anticancer Drug Screen. Data for the mlh1 rad18 strain (AID 175); conditions: S. cerevisiae mlh1 rad18 strain growth inhibition, active compounds read high
How it was run: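 Test agents were incubated with a yeast strain of defined genotype (DNA damage repair defect). Inhibition of growth was derived by comparison with vehicle-exposed cultures.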

[15] = NCI Yeast Anticancer Drug Screen. Data for the rad18 strain (AID 177); conditions: S. cerevisiae rad18 mutant growth inhibition, active compounds read high
How it was run: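 A genetically defined yeast mutant impaired in DNA damage repair was treated with test compounds, then its growth was measured against cultures receiving vehicle alone.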

[16] = at 5.0 µM (retest, dose inferred, filed as 0.5)
[17] = at 50.0 µM (retest, dose inferred, filed as 5.0)

Measured: growth inhibition

O=C1Nc2ccccc2/C1=C/COc1ccccc1
active: [1]; at 100.0 µM 97% | [2]; at 11.0 µM 92% | [2]; at 33.0 µM 97% | [2]; at 100.0 µM 98% | [3]; at 33.0 µM 93% | [3]; at 100.0 µM 99% | [4]; at 33.0 µM 71% | [4]; [17] 99% | [4]; at 50.0 µM 99.5% | [4]; at 100.0 µM 98% | [5]; at 33.0 µM 97% | [5]; [17] 99% | [5]; at 50.0 µM 99.5% | [5]; at 100.0 µM 99% | [6]; at 33.0 µM 97% | [6]; at 100.0 µM 99% | [7]; [17] 99% | [7]; at 50.0 µM 99.6% | [8]; at 100.0 µM 98% | [9]; [17] 99% | [9]; at 50.0 µM 98.2% | [10]; at 33.0 µM 96% | [10]; [17] 99% | [10]; at 50.0 µM 99.8% | [10]; at 100.0 µM 98% | [11]; at 33.0 µM 88% | [11]; at 100.0 µM 99% | [12]; at 33.0 µM 89% | [12]; at 100.0 µM 99% | [13]; at 33.0 µM 98% | [13]; at 100.0 µM 99% | [14]; [17] 99% | [14]; at 50.0 µM 99.5% | [15]; at 33.0 µM 81% | [15]; at 100.0 µM 98%
inactive: [1]; at 1.2 µM -1% | [1]; at 3.7 µM -1% | [1]; at 11.0 µM 9% | [1]; at 33.0 µM 62% | [2]; at 1.2 µM 21% | [2]; at 3.7 µM 58% | [3]; at 1.2 µM -1% | [3]; at 3.7 µM 1% | [3]; at 11.0 µM 19% | [4]; at 1.2 µM 2% | [4]; at 3.7 µM 4% | [4]; [16] 28% | [4]; at 11.0 µM 20% | [5]; at 1.2 µM -2% | [5]; at 3.7 µM 6% | [5]; [16] 13% | [5]; at 11.0 µM 23% | [6]; at 1.2 µM 0% | [6]; at 3.7 µM 5% | [6]; at 11.0 µM 20% | [7]; [16] 26% | [8]; at 1.2 µM 0% | [8]; at 3.7 µM 2% | [8]; at 11.0 µM 15% | [8]; at 33.0 µM 39% | [9]; [16] 7% | [10]; at 1.2 µM -3% | [10]; at 3.7 µM 0% | [10]; [16] 2% | [10]; at 11.0 µM 13% | [11]; at 1.2 µM -2% | [11]; at 3.7 µM 1% | [11]; at 11.0 µM 15% | [12]; at 1.2 µM -4% | [12]; at 3.7 µM -1% | [12]; at 11.0 µM 17% | [13]; at 1.2 µM 1% | [13]; at 3.7 µM 11% | [13]; at 11.0 µM 45% | [14]; [16] 20% | [15]; at 1.2 µM 0% | [15]; at 3.7 µM 4% | [15]; at 11.0 µM 16%

O=C(O)C1CCCCC1c1c2ccc(=O)c(O)c-2oc2c(O)c(O)ccc12 (stereo unspecified)
active: [1]; at 100.0 µM 82% | [3]; at 100.0 µM 86% | [4]; [17] 77% | [4]; at 50.0 µM 77.8% | [4]; at 100.0 µM 77% | [5]; [17] 80% | [5]; at 50.0 µM 82.1% | [5]; at 100.0 µM 85% | [6]; at 100.0 µM 84% | [7]; [17] 80% | [8]; at 100.0 µM 86% | [9]; [17] 74% | [10]; at 33.0 µM 72% | [10]; [17] 80% | [10]; at 50.0 µM 87.2% | [10]; at 100.0 µM 86% | [11]; at 100.0 µM 73% | [12]; at 100.0 µM 74% | [13]; at 100.0 µM 74% | [14]; [17] 84% | [14]; at 50.0 µM 75.3% | [15]; at 100.0 µM 80%
inactive: [1]; at 1.2 µM -17% | [1]; at 3.7 µM -11% | [1]; at 11.0 µM -3% | [1]; at 33.0 µM 32% | [2]; at 1.2 µM -9% | [2]; at 3.7 µM 0% | [2]; at 11.0 µM -24% | [2]; at 33.0 µM -39% | [2]; at 100.0 µM -48% | [3]; at 1.2 µM 11% | [3]; at 3.7 µM 10% | [3]; at 11.0 µM 15% | [3]; at 33.0 µM 53% | [4]; at 1.2 µM -12% | [4]; at 3.7 µM -22% | [4]; [16] 9% | [4]; at 11.0 µM -16% | [4]; at 33.0 µM 28% | [5]; at 1.2 µM -38% | [5]; at 3.7 µM -32% | [5]; [16] -7% | [5]; at 11.0 µM -13% | [5]; at 33.0 µM 46% | [6]; at 1.2 µM -17% | [6]; at 3.7 µM -7% | [6]; at 11.0 µM -9% | [6]; at 33.0 µM 19% | [7]; [16] 7% | [7]; at 50.0 µM 59.4% | [8]; at 1.2 µM 15% | [8]; at 3.7 µM 28% | [8]; at 11.0 µM 23% | [8]; at 33.0 µM 67% | [9]; [16] -21% | [9]; at 50.0 µM 56.2% | [10]; at 1.2 µM 0% | [10]; at 3.7 µM 6% | [10]; [16] -7% | [10]; at 11.0 µM 12% | [11]; at 1.2 µM -32% | [11]; at 3.7 µM -23% | [11]; at 11.0 µM -25% | [11]; at 33.0 µM 13% | [12]; at 1.2 µM -30% | [12]; at 3.7 µM -9% | [12]; at 11.0 µM -33% | [12]; at 33.0 µM 38% | [13]; at 1.2 µM -11% | [13]; at 3.7 µM -20% | [13]; at 11.0 µM -16% | [13]; at 33.0 µM 33% | [14]; [16] -3% | [15]; at 1.2 µM -8% | [15]; at 3.7 µM 5% | [15]; at 11.0 µM 2% | [15]; at 33.0 µM 20%
